Measurements: PubChem BioAssay AID2284360 (EPA ToxCast)
Results filed as inconclusive are left out. Active and inactive are the calls of the source. Rule for the calls: active = hit-call score of the fitted dose curve at least 0.9, where 1 is the maximum; inconclusive = response in the unintended direction; inactive = score below 0.9.

Experiment: ATG_M_19_EcoTox2: Attagene TRANS-FACTORIAL EcoTox-2 HepG2 Assay for M19 Transcription Factor (Internal Marker)
Experimental: ATG_EcoTox2 is a cell-based, multiplexed assay created by modifying the existing Attagene TRANS-FACTORIAL system to include a panel of nuclear receptors from some or all the following species: human (Homo sapiens), african clawed frog (Xenopus laevis), rainbow trout (Oncorhynchus mykiss), japanese medaka (Oryzias latipes), and zebrafish (Danio rerio). The ECOTOX2-FACTORIAL format uses HepG2, a human liver cell line, with measurements taken at 24 hours after chemical dosing in a 24-well plate. ATG_M_19_EcoTox2 is one of 29 assay components calculated in the ATG_EcoTox2 assay. It is designed to make measurements of mRNA induction, a form of inducible reporter, as detected with fluorescence intensity signals by Reverse transcription polymerase chain reaction (RT-PCR) and Capillary electrophoresis technology.The assay endpoint ATG_M_19_EcoTox2 was analyzed in the positive analysis fitting direction relative to DMSO as the negative control and baseline of activity. Using a type of inducible reporter, measures of mRNA for gain-of-signal activity can be used to understand the background control at the transcription factor-level as they relate to the gene. Furthermore, this assay endpoint can be referred to as a secondary readout, because this assay has produced multiple assay endpoints where this one serves a background control function. To generalize the intended target to other relatable targets, this assay endpoint is annotated to the background measurement intended target family, where the subfamily is internal marker.
Human liver HepG2 cells are transiently transfected with multiple reporter transcription units (MRTUs) in 6-well plates using FuGene 6 reagent (Roche; 3 ml FuGene/1 mg DNA). The MRTU constructs are regulated by a cis-regulating element (promoter). Each RTU expresses a GAL4-UAS that regulates the transcription of a nearby target reporter gene sequence. A major difference between the CIS and TRANS system is that in CIS activities of endogenous TFs are measured, whereas the TRANS assay evaluates changes in activities of exogenous, chimeric NR-Gal4 proteins. […] At the end of 24 hour incubation, total RNA was isolated using TriZol reagent (Invitrogen). The isolated RNA is then reverse-transcribed using oligo(dT) primer and Mo-MLV reverse transcriptase (Invitrogen) with DNAse I (Ambion) treatment for 30 min. The one-tenth of the produced cDNA was amplified by PCR using Taq DNA polymerase (Invitrogen) and two reporter sequence-specific primers. […] The fragments were purified using Qiaquick PCR columns (Qiagen), analyzed on an ABI 3130xL genetic analyzer (Applied Biosystems) with peak positions identified by using a set of X-rhodamine (ROX)-labeled MapMarker1000 molecular weight standards (BioVentures). […]
In the case of CC(C)(Oc1ccc(Cl)cc1)C(=O)O, the outcome is reported as “inactive”.
In the case of Cc1ccc(C)c(OCCCC(C)(C)C(=O)O)c1, the outcome is reported as “inactive”.
With CC(C)(Oc1ccc(CCNC(=O)c2ccc(Cl)cc2)cc1)C(=O)O the outcome was “inactive”.
With C[C@@H]1C[C@H]2[C@@H]3CCC4=CC(=O)C=C[C@]4(C)[C@@]3(F)[C@@H](O)C[C@]2(C)[C@@]1(O)C(=O)COP(=O)(O)O the outcome was “inactive”.
